# In PubChem BioAssay (NCATS):
# Inconclusive results are not listed. A call without a number means that no potency is given here. Calls of active or inactive are those of the source. The call rests on the fitted dose curve; in most records, active means well fitted curve in the direction sought with a large enough effect; inconclusive means small, poorly fitted or top-dose-only effect, or another doubt; inactive means no such curve, though single readings can be large; an effect the other way counts as inactive or inconclusive.
# Legend:
# [1] = qHTS of pediatric cancer cell lines to identify multiple opportunities for drug repurposing: Primary screen for SK-N-MC cells (AID 1347093); details: SK-N-MC viability, CellTiter-Glo luminescence, 48 h; series mostly up to 46 µM; further: potency means the concentration at half of the fitted maximal effect
# Method in brief: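 Metabolically active cells were quantified by ATP-dependent luminescence (CellTiter-Glo, 15 min at room temperature) following 48 h treatment. Cells had been plated at 500-1,000 per well and settled for 5 h beforehand.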
# [2] = qHTS of pediatric cancer cell lines to identify multiple opportunities for drug repurposing: Primary screen for Saos-2 cells (AID 1347097); details: Saos-2 viability, CellTiter-Glo ATP luminescence, 48 h; series mostly up to 46 µM; further: nearly all actives have a fitted effect of over 40% in size; further: potency means the concentration at half of the fitted maximal effect
# Method in brief: (§1)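 Luminescence from CellTiter-Glo served as readout of metabolically active cells after 48 h compound exposure. Titrations: MIPE 11-point, from 0.78 nM; NPC 8-point, from 0.59 nM (final). Concentration-response curves came straight from the primary screen.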
# [3] = qHTS of pediatric cancer cell lines to identify multiple opportunities for drug repurposing: Primary screen for SK-N-SH cells (AID 1347098); details: SK-N-SH viability, CellTiter-Glo luminescence, 48 h; series mostly up to 57 µM; further: nearly all actives have a fitted effect of over 65% in size; further: potency means the concentration at half of the fitted maximal effect
# Method in brief: (§2)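 Cells (500-1,000/well) rested 5 h, then received compounds for 48 h; metabolically active cells were measured by CellTiter-Glo luminescence. Final concentrations spanned up to 46 µM (MIPE, 11-point) or 0.59 nM-46 µM (NPC, 8-point) in primary screens, 11-point in follow-ups.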
# [4] = qHTS of pediatric cancer cell lines to identify multiple opportunities for drug repurposing: Primary screen for BT-12 cells (AID 1347101); details: BT-12 viability, CellTiter-Glo luminescence, 48 h; series mostly up to 57.3 µM; further: nearly all actives have a fitted effect of over 25% in size; further: potency means the concentration at half of the fitted maximal effect
# Method in brief: as §2
# [5] = qHTS of pediatric cancer cell lines to identify multiple opportunities for drug repurposing: Primary screen for OHS-50 cells (AID 1347103); details: OHS-50 osteosarcoma viability, CellTiter-Glo luminescence, 48 h; series mostly up to 57.3 µM; further: nearly all actives have a fitted effect of over 40% in size; further: potency means the concentration at half of the fitted maximal effect
# Method in brief: as §2
# [6] = qHTS of pediatric cancer cell lines to identify multiple opportunities for drug repurposing: Primary screen for MG 63 (6-TG R) cells (AID 1347105); details: MG 63 (6-TG R) viability, CellTiter-Glo, 48 h; series mostly up to 46 µM; further: nearly all actives have a fitted effect of over 50% in size
# Method in brief: as §1
# [7] = qHTS of pediatric cancer cell lines to identify multiple opportunities for drug repurposing: Primary screen for control Hh wild type fibroblast cells (AID 1347106); details: Hh wild-type fibroblast viability, CellTiter-Glo luminescence, 48 h; series mostly up to 46 µM;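 further: a drop in luminescence marks cytotoxicity and a rise apparent proliferation; nearly all actives have a fitted effect of over 55% in size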
# Method in brief: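 Cells (500-1,000/well) in growth media were settled 5 h at 37 degrees C, then given compounds for 48 h. Viability was read as CellTiter-Glo luminescence. Primary runs used MIPE at 11 points (0.78 nM-46 µM) and NPC at 8 points (0.59 nM-46 µM); follow-ups used 11 points.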
# [8] = qHTS of pediatric cancer cell lines to identify multiple opportunities for drug repurposing: Primary screen for Rh30 cells (AID 1347107); details: Rh30 rhabdomyosarcoma viability, CellTiter-Glo luminescence, 48 h; series mostly up to 46 µM; further: nearly all actives have a fitted effect of over 75% in size
# Method in brief: as §2
# [9] = qHTS of pediatric cancer cell lines to identify multiple opportunities for drug repurposing: Primary screen for Rh41 cells (AID 1347108); details: Rh41 rhabdomyosarcoma viability, CellTiter-Glo luminescence, 48 h; series mostly up to 46 µM; further: nearly all actives have a fitted effect of over 70% in size; further: potency means the concentration at half of the fitted maximal effect
# Method in brief: as §1
# [10] = qHTS of pediatric cancer cell lines to identify multiple opportunities for drug repurposing: Primary screen for BT-37 cells (AID 1347094); details: BT-37 viability, CellTiter-Glo luminescence, 48 h; series mostly up to 57.3 µM
# Method in brief: as §1
# [11] = qHTS of pediatric cancer cell lines to identify multiple opportunities for drug repurposing: Primary screen for NB-EBc1 cells (AID 1347095); details: NB-EBc1 neuroblastoma viability, CellTiter-Glo luminescence, 48 h; series mostly up to 46 µM; further: potency means the concentration at half of the fitted maximal effect
# Method in brief: as §1
# [12] = qHTS of pediatric cancer cell lines to identify multiple opportunities for drug repurposing: Primary screen for U-2 OS cells (AID 1347096); details: U-2 OS viability, CellTiter-Glo luminescence, 48 h; series mostly up to 46 µM; further: nearly all actives have a fitted effect of over 50% in size
# Method in brief: as §2
# [13] = qHTS of pediatric cancer cell lines to identify multiple opportunities for drug repurposing: Primary screen for Rh18 cells (AID 1347102); details: Rh18 rhabdomyosarcoma viability, CellTiter-Glo luminescence, 48 h; series mostly up to 46 µM; further: nearly all actives have a fitted effect of over 65% in size; further: potency means the concentration at half of the fitted maximal effect
# Method in brief: as §2
# [14] = qHTS of pediatric cancer cell lines to identify multiple opportunities for drug repurposing: Primary screen for RD cells (AID 1347104); details: RD rhabdomyosarcoma viability, CellTiter-Glo luminescence, 48 h; series mostly up to 46 µM; further: nearly all actives have a fitted effect of over 55% in size; further: potency means the concentration at half of the fitted maximal effect
# Method in brief: as §1
# [15] = qHTS of pediatric cancer cell lines to identify multiple opportunities for drug repurposing: Primary screen for NB1643 cells (AID 1347099); details: NB1643 neuroblastoma viability, CellTiter-Glo luminescence, 48 h; series mostly up to 46 µM; further: nearly all actives have a fitted effect of over 50% in size; further: potency means the concentration at half of the fitted maximal effect
# Method in brief: as §1
# [16] = qHTS of pediatric cancer cell lines to identify multiple opportunities for drug repurposing: Primary screen for LAN-5 cells (AID 1347100); details: LAN-5 neuroblastoma viability, CellTiter-Glo luminescence, 48 h; series mostly up to 46 µM; further: potency means the concentration at half of the fitted maximal effect
# Method in brief: as §2
# [17] = qHTS of pediatric cancer cell lines to identify multiple opportunities for drug repurposing: Confirmatory screen for NB1643 cells (AID 1347109); details: NB1643 neuroblastoma cell viability; series mostly up to 45.9 µM; further: nearly all actives have a fitted effect of over 45% in size; further: potency means the concentration at half of the fitted maximal effect
# Method in brief: as §2
# [18] = qHTS of pediatric cancer cell lines to identify multiple opportunities for drug repurposing: Confirmatory screen for A673 cells (AID 1347110); details: A673 Ewing sarcoma cell viability; series mostly up to 45.9 µM;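 further: cells exposed to compound for 48 h before the viability read; nearly all actives have a fitted effect of over 65% in size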; further: potency means the concentration at half of the fitted maximal effect
# Method in brief: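 A673 cells at 500-1,000 cells/well were dosed 5 h after plating, in dilution series up to 46 uM final; primary runs used 8 or 11 points and confirmatory runs used 11 points. Viability was read by CellTiter-Glo luminescence after 48 h, against DMSO and 2.3 uM bortezomib controls.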
# [19] = qHTS of pediatric cancer cell lines to identify multiple opportunities for drug repurposing: Confirmatory screen for SK-N-MC cells (AID 1347111); details: SK-N-MC cell viability; series mostly up to 45.9 µM;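 further: potency means the concentration at half of the fitted maximal effect; cells exposed to compound for 48 h before the readout; nearly all actives have a fitted effect of over 70% in size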
# Method in brief: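 Seed 500-1,000 cells/well; rest 5 h at 37 degrees C. Pin-transfer compounds, 11-point titration. Incubate 48 h. Add CellTiter-Glo, 15 min RT, read luminescence.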
smiles,measurement,setting,value
CC/C(=C(\c1ccccc1)c1ccc(OCCN(C)C)cc1)c1ccccc1,Potency,[1],16.8 µM (active)
same,Potency,[2],21.1 µM (active)
same,Potency,[3],24.4 µM (active)
same,Potency,[4],27.6 µM (active)
same,Potency,[5],17.4 µM (active)
same,Potency,[6],inactive
same,Potency,[7],inactive
same,Potency,[8],inactive
same,Potency,[9],inactive
COc1ccc(C2Sc3ccccc3N(CCN(C)C)C(=O)C2OC(C)=O)cc1 (stereo not given),Potency,[10],inactive
same,Potency,[11],inactive
same,Potency,[12],inactive
same,Potency,[4],inactive
same,Potency,[13],inactive
same,Potency,[5],inactive
same,Potency,[14],inactive
same,Potency,[7],inactive
same,Potency,[8],inactive
same,Potency,[9],inactive
CC(=O)O[C@]1(C(C)=O)CC[C@H]2[C@@H]3C=C(Cl)C4=CC(=O)[C@@H]5C[C@@H]5[C@]4(C)[C@H]3CC[C@@]21C,Potency,[11],inactive
same,Potency,[12],inactive
same,Potency,[2],26.6 µM (active)
same,Potency,[15],inactive
same,Potency,[16],inactive
same,Potency,[4],12.3 µM (active)
same,Potency,[5],34.7 µM (active)
same,Potency,[6],inactive
same,Potency,[7],inactive
same,Potency,[9],18.8 µM (active)
O=C1Nc2ccc(Cl)cc2C(C#CC2CC2)(C(F)(F)F)O1 (stereo not given),Potency,[1],13.2 µM (active)
same,Potency,[11],inactive
same,Potency,[15],23.5 µM (active)
same,Potency,[13],inactive
same,Potency,[5],21.7 µM (active)
same,Potency,[14],41.8 µM (active)
same,Potency,[7],inactive
same,Potency,[8],inactive
CNC(=O)c1ccccc1Sc1ccc2c(C=Cc3ccccn3)n[nH]c2c1,Potency,[1],3.32 µM (active)
same,Potency,[12],inactive
same,Potency,[2],14.8 µM (active)
same,Potency,[15],16.6 µM (active)
same,Potency,[16],0.743 µM (active)
same,Potency,[4],19.3 µM (active)
same,Potency,[13],14.8 µM (active)
same,Potency,[5],21.7 µM (active)
same,Potency,[7],inactive
CCn1c(C(=O)N(C2CC2)C2CC2)cc2c3c(ncn3C)c(Nc3cc(C)n(C)n3)nc21,Potency,[10],inactive
same,Potency,[11],inactive
same,Potency,[12],inactive
same,Potency,[4],inactive
same,Potency,[14],inactive
same,Potency,[7],inactive
O=C(Nc1cccc(Br)c1)c1cccc(S(=O)(=O)N2CCCCCC2)c1,Potency,[12],inactive
same,Potency,[5],19.3 µM (active)
same,Potency,[17],inactive
same,Potency,[18],inactive
O=C(O)C(O)Cc1ccc(O)c(O)c1 (stereo not given),Potency,[10],inactive
same,Potency,[12],inactive
same,Potency,[3],inactive
same,Potency,[15],inactive
same,Potency,[4],inactive
same,Potency,[5],inactive
same,Potency,[14],inactive
same,Potency,[6],inactive
same,Potency,[7],inactive
same,Potency,[8],inactive
same,Potency,[9],inactive
Cn1cc(C=C2C(=O)Nc3cccnc32)c2ccccc21,Potency,[10],inactive
same,Potency,[11],inactive
same,Potency,[12],inactive
same,Potency,[2],inactive
same,Potency,[3],inactive
same,Potency,[15],inactive
same,Potency,[16],inactive
same,Potency,[4],inactive
same,Potency,[6],inactive
same,Potency,[7],inactive
same,Potency,[8],inactive
same,Potency,[9],inactive
O=C1NC(=O)C(=Cc2ccc(-c3ccc(F)cc3)o2)S1,Potency,[12],inactive
same,Potency,[15],18.7 µM (active)
same,Potency,[16],inactive
same,Potency,[13],inactive
same,Potency,[7],inactive
same,Potency,[9],inactive
CCOC(=O)C1=C(N)Oc2ccc(Br)cc2C1C(C#N)C(=O)OCC (stereo not given),Potency,[10],inactive
same,Potency,[11],6.62 µM (active)
same,Potency,[12],inactive
same,Potency,[15],10.5 µM (active)
same,Potency,[16],16.6 µM (active)
same,Potency,[13],14.8 µM (active)
same,Potency,[5],inactive
same,Potency,[14],29.6 µM (active)
same,Potency,[6],inactive
same,Potency,[7],inactive
same,Potency,[8],inactive
NC(=O)c1ccc2nc(-c3ccc(Oc4ccc(Cl)cc4)cc3)[nH]c2c1,Potency,[11],inactive
same,Potency,[12],inactive
same,Potency,[2],inactive
same,Potency,[3],inactive
same,Potency,[15],inactive
same,Potency,[4],2.43 µM (active)
same,Potency,[13],inactive
same,Potency,[6],inactive
same,Potency,[7],inactive
same,Potency,[8],inactive
same,Potency,[9],inactive
CC[C@H]1OC(=O)[C@H](C)C(=O)[C@H](C)[C@@H](O[C@H]2O[C@H](C)C[C@H](N(C)C)[C@@H]2O)[C@](C)(OC)C[C@@H](C)C(=O)[C@H](C)[C@H]2N(CCCCn3cnc(-c4cccnc4)c3)C(=O)O[C@]12C,Potency,[11],inactive
same,Potency,[12],inactive
same,Potency,[2],inactive
same,Potency,[5],inactive
Oc1ccc(C2CCN(c3ccnc4ccccc34)CC2)cc1O,Potency,[11],23.5 µM (active)
same,Potency,[2],inactive
same,Potency,[16],18.7 µM (active)
same,Potency,[4],7.69 µM (active)
same,Potency,[13],inactive
same,Potency,[7],inactive
same,Potency,[17],16.5 µM (active)
same,Potency,[18],2.61 µM (active)
same,Potency,[19],18.5 µM (active)
CC(C)[C@H](CO)Nc1nc(Nc2ccc(C(=O)O)c(Cl)c2)c2ncn(C(C)C)c2n1,Potency,[11],23.5 µM (active)
same,Potency,[12],inactive
same,Potency,[6],inactive
same,Potency,[7],inactive
same,Potency,[8],inactive
OC[C@H]1O[C@@H](n2cnc3c2NC=NC[C@@H]3O)C[C@H]1O,Potency,[10],inactive
same,Potency,[11],inactive
same,Potency,[12],inactive
same,Potency,[3],inactive
same,Potency,[16],inactive
same,Potency,[4],inactive
same,Potency,[13],inactive
same,Potency,[14],inactive
same,Potency,[6],inactive
same,Potency,[7],inactive
same,Potency,[9],inactive
same,Potency,[18],1.04 µM (active)
same,Potency,[19],8.27 µM (active)
Cc1cccc(Nc2nc(-c3ccncc3)cs2)c1,Potency,[1],inactive
same,Potency,[12],inactive
same,Potency,[2],inactive
same,Potency,[3],inactive
same,Potency,[15],inactive
same,Potency,[5],21.7 µM (active)
same,Potency,[6],inactive
same,Potency,[7],inactive
same,Potency,[8],inactive
CC(C)C(=O)Nc1ncc(-c2cc(C(F)F)nn2-c2c(Cl)cccc2Cl)s1,Potency,[11],16.6 µM (active)
same,Potency,[2],18.7 µM (active)
same,Potency,[5],27.3 µM (active)
same,Potency,[8],inactive
O=C1NC(=O)C(=Cc2cccc(C(F)(F)F)c2)S1,Potency,[10],inactive
same,Potency,[12],inactive
same,Potency,[2],inactive
same,Potency,[3],inactive
same,Potency,[16],inactive
same,Potency,[13],inactive
same,Potency,[14],inactive
same,Potency,[6],inactive
same,Potency,[9],23.5 µM (active)
